Data reported in PubChem BioAssay (EPA / NIEHS).
Several values for one entry are separate records, joined by “and”; a condition that tells them apart may be missing. Equal values may be shown once. More than one record can exist for a structure, and the calls need not agree. Activity calls are given as the source filed them. Rule for the calls: active = hit-call score of the fitted dose curve at least 0.9, where 1 is the maximum; inactive = score below 0.9.

What follows are molecules tested on urokinase plasminogen activator (uPA), PLAU (gene 5328) (assay: BSK_BE3C_uPA: BioMAP Diversity Plus: BE3C Assay for urokinase plasminogen activator (uPA) Biomarker Activity (AID 2283038;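 for outcome: uPA protein level quantified by ELISA in cell cultures; uPA read one day after compound addition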)). Conditions: primary human bronchial epithelial cells; actives raise or lower the signal.
How it was run: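 ELISA for uPA on human primary bronchial epithelial cultures 24 h post-treatment, gain or loss against DMSO. Parallel SRB staining (0.1% after 10% TCA fixation, 560 nm) assessed overt cytotoxicity.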
With `O=P(O)(O)CCC(F)(F)C(F)(F)C(F)(F)C(F)(F)C(F)(F)C(F)(F)C(F)(F)C(F)(F)F` the outcome was “inactive”. With `CCC(C)c1ccccc1O` (stereo not given) the outcome was “inactive”. `O=C(O)C(F)(F)OC(F)(F)C(F)(F)OC(F)(F)C(F)(F)OC(F)(F)C(F)(F)C(F)(F)C(F)(F)F` was tested, and the AC50 was 3.94 µM (active) and 3.9 µM (active). For `CCCCCCCCCCCCCCC`, the outcome was “inactive”. In the case of `O=C1NS(=O)(=O)c2ccccc21`, the outcome is reported as “inactive”. For `C[C@]12CC[C@@H]3c4ccc(O)cc4CC[C@H]3[C@@H]1C[C@@H](O)[C@@H]2O`, the outcome was “inactive”. For `CCOC(=O)CN[C@@H](C(=O)N1CC[C@H]1C(=O)NCc1ccc(/C(N)=N/O)cc1)C1CCCCC1`, the outcome was “inactive”. With `CCCCC(CC)C(=O)OCCOCCOCCOCCOC(=O)C(CC)CCCC` (stereo not given) the outcome was “inactive”. With `Clc1ccc(Nc2nnc(Cc3ccncc3)c3ccccc23)cc1` the AC50 was 5.6 µM (active). For `Cc1cccc2c1ccc1ccccc12`, the outcome was “inactive”. `CC(C)(C)c1ccc(O)c(O)c1` was tested, and the outcome was “inactive”. For `CN(C)c1ccc(C(=C2C=CC(=[N+](C)C)C=C2)c2ccccc2)cc1`, the AC50 was 0.958 µM (active). In the case of `O=P(O)(O)CCC(F)(F)C(F)(F)C(F)(F)C(F)(F)C(F)(F)C(F)(F)F`, the outcome is reported as “inactive”. For `O=S(=O)(O)C(F)(F)C(F)(F)C(F)(F)C(F)(F)C(F)(F)C(F)(F)C(F)(F)C(F)(F)C(F)(F)C(F)(F)F`, the outcome was “inactive”. In the case of `O=C(NO)c1ccccc1`, the outcome is reported as “inactive”. In the case of `CC[N+](CC)(CC)Cc1ccccc1`, the outcome is reported as “inactive”. In the case of `O=C(c1ccccc1)c1ccccc1`, the outcome is reported as “inactive”. `OCC(F)(F)C(F)(F)C(F)(F)C(F)(F)C(F)(F)C(F)(F)C(F)(F)C(F)(F)C(F)(F)C(F)(F)C(F)(F)F` was tested, and the outcome was “inactive”. In the case of `O=C1OC2(c3ccccc31)c1cc(I)c(O)c(I)c1Oc1c2cc(I)c(O)c1I`, the AC50 is reported as 8.35 µM (active). In the case of `Cc1[nH]nc2c1N=C(c1ccccc1Cl)c1cc([N+](=O)[O-])ccc1N2`, the outcome is reported as “inactive”. For `O=C(NCc1ncc(C(F)(F)F)cc1Cl)c1c(Cl)cccc1Cl`, the outcome was “inactive”. In the case of `N=C(N)c1ccc(OCCCCCOc2ccc(C(=N)N)cc2)cc1`, the AC50 is reported as 17.5 µM (active). For `C=CC(C)(CCC=C(C)C)OC(C)=O` (stereo not given), the outcome was “inactive”. In the case of `CCCCCCCCCCCCCCCCCC[N+](C)(C)Cc1ccccc1`, the AC50 is reported as 10 µM (active). `O=C(O)CCC(F)(F)C(F)(F)C(F)(F)C(F)(F)C(F)(F)C(F)(F)F` was tested, and the outcome was “inactive”. For `Oc1ccc(Cc2ccccc2O)cc1`, the outcome was “inactive”. With `CCCCC=O` the outcome was “inactive”. With `CN(CCO)S(=O)(=O)C(F)(F)C(F)(F)C(F)(F)C(F)(F)C(F)(F)C(F)(F)C(F)(F)C(F)(F)F` the outcome was “inactive”. `COCN(COC)c1nc(N(COC)COC)nc(N(COC)COC)n1` was tested, and the outcome was “inactive”. `O=C1c2ccc(O)c(O)c2C(=O)c2c(O)ccc(O)c21` was tested, and the outcome was “inactive”. With `OCCN1CN(CCO)CN(CCO)C1` the outcome was “inactive”. In the case of `CCCCc1oc2ccccc2c1C(=O)c1cc(I)c(OCCN(CC)CC)c(I)c1`, the AC50 is reported as 20.1 µM (active). In the case of `O=C(O)CCC(F)(F)C(F)(F)C(F)(F)C(F)(F)C(F)(F)F`, the outcome is reported as “inactive”. With `CN(Cc1cnc2nc(N)nc(N)c2n1)c1ccc(C(=O)N[C@@H](CCC(=O)O)C(=O)O)cc1` the outcome was “inactive”. `O=C(CC(=O)C(F)(F)C(F)(F)C(F)(F)F)c1cccs1` was tested, and the AC50 was 47.4 µM (active) and 46 µM (active). `CS(=O)(=O)c1ccc([C@@H](CC2CCCC2)C(=O)Nc2cnccn2)cc1Cl` was tested, and the outcome was “inactive”. With `CC1=NN(c2ccccc2)C(=O)C1` the outcome was “inactive”.

These molecules were tested on Urokinase-type plasminogen activator receptor (uPAR), PLAUR (gene 5329) (assay: BSK_BE3C_uPAR: BioMAP Diversity Plus: BE3C Assay for Urokinase-type plasminogen activator receptor (uPAR) Biomarker Activity (AID 2283039;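 for outcome: uPAR protein level measured by ELISA on the cells; cells exposed to compound for one day before measurement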)). Conditions: primary human bronchial epithelial cells; actives raise or lower the signal.
How it was run: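 Primary human bronchial epithelial cells dosed for 24 h; uPAR quantified by ELISA with bidirectional fitting against DMSO. Overt cytotoxicity assessed in parallel cultures by SRB total-protein staining (0.1% SRB, 560 nm).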
For `O=P(O)(O)CCC(F)(F)C(F)(F)C(F)(F)C(F)(F)C(F)(F)C(F)(F)C(F)(F)C(F)(F)F`, the outcome was “inactive”. With `CCC(C)c1ccccc1O` (stereo not given) the outcome was “inactive”. `O=C(O)C(F)(F)OC(F)(F)C(F)(F)OC(F)(F)C(F)(F)OC(F)(F)C(F)(F)C(F)(F)C(F)(F)F` was tested, and the AC50 was 5.83 µM (active) and 5.88 µM (active). With `CCCCCCCCCCCCCCC` the outcome was “inactive”. For `O=C1NS(=O)(=O)c2ccccc21`, the outcome was “inactive”. `C[C@]12CC[C@@H]3c4ccc(O)cc4CC[C@H]3[C@@H]1C[C@@H](O)[C@@H]2O` was tested, and the outcome was “inactive”. For `CCOC(=O)CN[C@@H](C(=O)N1CC[C@H]1C(=O)NCc1ccc(/C(N)=N/O)cc1)C1CCCCC1`, the outcome was “inactive”. For `CCCCC(CC)C(=O)OCCOCCOCCOCCOC(=O)C(CC)CCCC` (stereo not given), the outcome was “inactive”. With `Clc1ccc(Nc2nnc(Cc3ccncc3)c3ccccc23)cc1` the outcome was “inactive”. For `Cc1cccc2c1ccc1ccccc12`, the outcome was “inactive”. With `CC(C)(C)c1ccc(O)c(O)c1` the outcome was “inactive”. In the case of `CN(C)c1ccc(C(=C2C=CC(=[N+](C)C)C=C2)c2ccccc2)cc1`, the AC50 is reported as 0.186 µM (active). In the case of `O=P(O)(O)CCC(F)(F)C(F)(F)C(F)(F)C(F)(F)C(F)(F)C(F)(F)F`, the outcome is reported as “inactive”. For `O=S(=O)(O)C(F)(F)C(F)(F)C(F)(F)C(F)(F)C(F)(F)C(F)(F)C(F)(F)C(F)(F)C(F)(F)C(F)(F)F`, the AC50 was 21.5 µM (active) and the outcome was “inactive”. In the case of `O=C(NO)c1ccccc1`, the outcome is reported as “inactive”. For `CC[N+](CC)(CC)Cc1ccccc1`, the outcome was “inactive”. In the case of `O=C(c1ccccc1)c1ccccc1`, the outcome is reported as “inactive”. `OCC(F)(F)C(F)(F)C(F)(F)C(F)(F)C(F)(F)C(F)(F)C(F)(F)C(F)(F)C(F)(F)C(F)(F)C(F)(F)F` was tested, and the outcome was “inactive”. With `O=C1OC2(c3ccccc31)c1cc(I)c(O)c(I)c1Oc1c2cc(I)c(O)c1I` the AC50 was 6.1 µM (active). In the case of `Cc1[nH]nc2c1N=C(c1ccccc1Cl)c1cc([N+](=O)[O-])ccc1N2`, the outcome is reported as “inactive”. `O=C(NCc1ncc(C(F)(F)F)cc1Cl)c1c(Cl)cccc1Cl` was tested, and the outcome was “inactive”. `N=C(N)c1ccc(OCCCCCOc2ccc(C(=N)N)cc2)cc1` was tested, and the outcome was “inactive”. With `C=CC(C)(CCC=C(C)C)OC(C)=O` (stereo not given) the AC50 was 27.1 µM (active). In the case of `CCCCCCCCCCCCCCCCCC[N+](C)(C)Cc1ccccc1`, the outcome is reported as “inactive”. `O=C(O)CCC(F)(F)C(F)(F)C(F)(F)C(F)(F)C(F)(F)C(F)(F)F` was tested, and the outcome was “inactive”. For `Oc1ccc(Cc2ccccc2O)cc1`, the outcome was “inactive”. For `CCCCC=O`, the outcome was “inactive”. With `CN(CCO)S(=O)(=O)C(F)(F)C(F)(F)C(F)(F)C(F)(F)C(F)(F)C(F)(F)C(F)(F)C(F)(F)F` the outcome was “inactive”. `COCN(COC)c1nc(N(COC)COC)nc(N(COC)COC)n1` was tested, and the outcome was “inactive”. In the case of `O=C1c2ccc(O)c(O)c2C(=O)c2c(O)ccc(O)c21`, the outcome is reported as “inactive”. For `OCCN1CN(CCO)CN(CCO)C1`, the outcome was “inactive”. `CCCCc1oc2ccccc2c1C(=O)c1cc(I)c(OCCN(CC)CC)c(I)c1` was tested, and the AC50 was 20.6 µM (active). For `O=C(O)CCC(F)(F)C(F)(F)C(F)(F)C(F)(F)C(F)(F)F`, the outcome was “inactive”. `CN(Cc1cnc2nc(N)nc(N)c2n1)c1ccc(C(=O)N[C@@H](CCC(=O)O)C(=O)O)cc1` was tested, and the outcome was “inactive”. `O=C(CC(=O)C(F)(F)C(F)(F)C(F)(F)F)c1cccs1` was tested, and the AC50 was 45.6 µM (active). With `CS(=O)(=O)c1ccc([C@@H](CC2CCCC2)C(=O)Nc2cnccn2)cc1Cl` the outcome was “inactive”. `CC1=NN(c2ccccc2)C(=O)C1` was tested, and the outcome was “inactive”.
